Only some compounds are listed: those with a hit (about 1.8% of all), similar ones and a draw of the others.
LYPLA2 counter: LYPLA2 inhibitors, primary screen, counter-screen for PME1 inhibitor project, biochemical, fluorescence polarization, FP-Rh probe ABPP | 0.38% of 320,000 active | recombinant LYPLA2 | inhibition, % at 5.9 µM;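 active = inhibition above the screen-wide mean plus 3 SD, limit set per campaign, cut at about 26% in these data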;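 also: 0% = LYPLA2 with DMSO and 100% = wells lacking LYPLA2 enzyme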
PME-1 inh: PME-1 inhibitors via competitive probe labeling, primary screen, biochemical, fluorescence polarization, FP-Rh probe, HTS; Protein phosphatase methylesterase 1 (Homo sapiens), Q9Y570; recombinant PME-1; inhibition, % at 5.9 µM; 0.53% of 320,000 active;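 active = inhibition above the campaign mean of all compounds plus 3 SD, cut at about 26% in these data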;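 also: competitive labeling of PME-1 active site by serine hydrolase directed probe; 0% = PME-1 with DMSO and 100% = wells lacking PME-1 enzyme; inhibitors block probe labeling so polarization falls and inhibition rises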
Fam108B counter: mouse Fam108B serine hydrolase inhibitors, primary screen, counter-screen for RBBP9 inhibitor project, biochemical, fluorescence polarization; recombinant Fam108B, FP-Rh probe fluorescence polarization; 0.33% of 300,000 active; AID 1947, 2009; inhibition, % at 9.51 µM;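 active = inhibition above the screen mean inhibition plus 3 SD, computed separately per campaign, cut at about 18% in these data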;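 also: inhibitors lower polarization as less probe binds the enzyme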
GSTO1 inh: inhibitors of recombinant GSTO1, primary screen, counter-screen for RBBP9 inhibitor project, biochemical, fluorescence polarization | 1.1% of 300,000 active | Glutathione S-transferase omega-1 (Homo sapiens), P78417 | inhibition, % at 5.96 µM | activity-based probe fluorescence polarization | AID 1974, 2009;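 active = inhibition above the campaign mean inhibition plus 3 SD, cut at about 35% in these data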;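 also: 0% = GSTO1-1 with DMSO and 100% = wells lacking GSTO1-1 enzyme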
LYPLA1 counter: LYPLA1 inhibitors, primary screen, counter-screen for PME1 inhibitor project, biochemical, fluorescence polarization, FP-Rh probe ABPP; recombinant LYPLA1; AID 2174, 2009; Acyl-protein thioesterase 1 (Homo sapiens), O75608; inhibition, % at 5.9 µM; 0.16% of 320,000 active;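 active = inhibition above the mean of all tested compounds plus 3 SD, set per campaign, cut at about 14% in these data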;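 also: inhibitors block serine hydrolase probe labeling of LYPLA1 so polarization falls; 0% = enzyme with DMSO and 100% = wells lacking LYPLA1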
PAD4 inh: human PAD4 inhibitors, primary screen, biochemical, fluorescence polarization, 1536-well format. Protein-arginine deiminase type-4 (Homo sapiens), Q9UM07. recombinant PAD4, RCA probe fluorescence polarization. inhibition, % at 6.36 µM. 0.41% of 330,000 active;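 active = percent inhibition above a cutoff equal to the mean of all tested compounds plus 3 SD, cut at about 15% in these data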;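 also: 0% = PAD4 with RCA probe and DMSO and 100% = probe without PAD4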
Target sequence (Q9UM07 whole entry, looked up): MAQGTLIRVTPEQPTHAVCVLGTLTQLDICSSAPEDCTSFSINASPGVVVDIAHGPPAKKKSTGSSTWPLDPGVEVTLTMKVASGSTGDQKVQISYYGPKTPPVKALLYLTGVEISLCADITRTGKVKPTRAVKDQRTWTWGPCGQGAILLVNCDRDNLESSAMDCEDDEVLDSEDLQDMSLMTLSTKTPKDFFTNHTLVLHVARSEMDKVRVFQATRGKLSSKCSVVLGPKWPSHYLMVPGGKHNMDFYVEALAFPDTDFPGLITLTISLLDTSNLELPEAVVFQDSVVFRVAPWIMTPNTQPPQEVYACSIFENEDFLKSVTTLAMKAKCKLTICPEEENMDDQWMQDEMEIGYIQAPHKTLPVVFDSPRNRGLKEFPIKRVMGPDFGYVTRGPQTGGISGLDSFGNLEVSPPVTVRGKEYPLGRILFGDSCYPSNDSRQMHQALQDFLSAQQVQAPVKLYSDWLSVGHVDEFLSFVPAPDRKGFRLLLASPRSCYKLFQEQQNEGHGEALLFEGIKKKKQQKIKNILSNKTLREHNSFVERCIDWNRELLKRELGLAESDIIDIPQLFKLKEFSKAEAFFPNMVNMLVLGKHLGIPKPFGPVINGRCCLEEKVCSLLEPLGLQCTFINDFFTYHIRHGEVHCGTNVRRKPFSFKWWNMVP
GSTO1 inh conf: GSTO1 inhibitor hit confirmation, counter-screen for RBBP9 inhibitor project, biochemical, fluorescence polarization, triplicate; recombinant GSTO1, probe fluorescence polarization; 54% of 2,400 active; inhibition, % at 5.96 µM; shares compounds with GSTO1 inh;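 active = inhibition above the primary screen's cutoff, its mean inhibition plus 3 SD, cut at about 35% in these data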;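 also: loss of polarization as inhibitors block binding of rhodamine sulfonate ester activity probe; 0% = GSTO1 with DMSO and 100% = wells lacking GSTO1 enzyme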
Numbers without * were called inactive; . = no result given.

SMILES | LYPLA2 counter | PME-1 inh | Fam108B counter | GSTO1 inh | LYPLA1 counter | PAD4 inh | GSTO1 inh conf
CC(CCc1ccccc1)NC(=O)COC(=O)C1CCC(C(C)(C)C)CC1 (centres undefined) | -4.5 | -1.1 | 1.7 | 41.7* | -8.7 | 1.2 | 31.2
O=C1CC(=O)Nc2cc(S(=O)(=O)N3CCN(c4ccc([N+](=O)[O-])cc4)CC3)ccc2N1 | 8.1 | 0.9 | -0.6 | 10.4 | 2.5 | 0.2 | .
O=[N+]([O-])c1ccc(/C=[N+](\[O-])[C@@H]2CCCC[C@@H]2/[N+]([O-])=C/c2ccc([N+](=O)[O-])o2)o1 | 3.1 | -2.4 | 4.1 | 39.9* | 4.3 | -11.4 | 18.4
CC(Oc1ccccc1)C(=O)N=Nc1c(O)[nH]c2ccc([N+](=O)[O-])cc12 (centres undefined) | 4.7 | -5.5 | -0.7 | 60.8* | 3.4 | -12.7 | 73.9*
O=C(CSc1ncn[nH]1)Nc1ccc(Cl)c(Cl)c1 | -0.4 | -0.9 | -5.4 | 51.7* | -3.1 | 1.7 | 33.8
COC(=O)CCCC1=CC2=C(c3ccccc3)C(=O)C(C)(OC(=O)C3CCCC3)C(=O)C2=CN1Cc1ccc(OC)cc1 (centres undefined) | 4.7 | -0.4 | 4.3 | 40.7* | -2.1 | -2.7 | 10.2
O=C(Cc1ccsc1)NNC(=O)c1ccccc1O | 7.3 | -2.1 | 1.8 | 37.7* | 1.9 | 7.9 | 6.2
COC(=O)c1ccccc1NC(=O)COC(=O)CSc1nnc(N)s1 | -2.4 | -1.1 | -2.8 | 45.0* | -3.1 | -4.9 | 32.3
COc1ccc(OC)c(C2Nc3c(Cl)ccc(C(=O)O)c3C3C=CCC32)c1 (centres undefined) | -0.9 | -2.3 | 4.0 | 20.3 | -0.9 | -3.3 | .
O=C(CCC(=O)N1CCOCC1)Nc1ccc(Cl)c(Cl)c1 | -3.2 | 0.1 | -0.2 | -2.4 | -1.9 | -0.8 | .
COc1ccc(Nc2ccc3c(c2)=NC2(CCCCC2)[N+]=3[O-])cc1 | 3.7 | 8.0 | 0.8 | 53.6* | 0.0 | 8.3 | 31.3
O=[N+]([O-])c1ccc(O)c(C=Nc2ccc3oc(Cc4ccc(Cl)cc4)nc3c2)c1 | 4.5 | 8.4 | 1.5 | 41.4* | -8.1 | -8.7 | -0.6
CN(C)c1cccc2c(S(=O)(=O)Nc3ccccn3)cccc12 | 2.1 | 6.6 | 3.8 | 45.2* | 0.6 | -8.8 | 6.7
Cc1nc2ccccn2c1C(=O)OCC#N | 4.0 | 2.6 | 1.4 | -0.9 | -1.5 | -3.2 | .
CN1CCc2cccc3c2[C@H]1Cc1ccc(O)c(O)c1-3 | -3.0 | -8.5 | -4.6 | 88.6* | -4.2 | 5.9 | 5.7
CCCN(C(=O)C(C)Oc1cccc(Cl)c1)c1c(N)n(Cc2ccccc2)c(=O)[nH]c1=O (centres undefined) | -2.2 | -0.2 | 2.2 | 0.8 | -0.9 | -1.2 | .
O=C1CC(NC(=O)C(F)(F)F)=NN1c1ccccc1 | -7.6 | -4.8 | -1.4 | 44.3* | -2.4 | -13.0 | 9.7
O/N=C/c1ccccc1Oc1ccc(Cl)cc1 | 8.8 | 2.8 | 0.2 | -9.6 | 0.0 | -1.6 | .
CC(C)C[C@H](NC(=O)c1nc[nH]c1C(=O)NCCCCCN)C(=O)OCc1ccccc1 | . | . | . | . | . | 1.0 | .
COc1ccc(Oc2ccc(C(F)(F)F)cc2NC(=O)CC(CC(=O)O)c2ccccc2)cc1 (centres undefined) | 2.5 | -0.9 | 2.6 | 43.5* | 1.3 | 4.5 | 2.2
CCOC(=O)C1(Cc2ccccc2C(F)(F)F)CCN(CCCn2cccn2)CC1 | -3.6 | -5.0 | -5.2 | 15.0 | -4.2 | -2.9 | .
COCCNC(=S)N=Nc1c(O)[nH]c2ccc([N+](=O)[O-])cc12 | -1.6 | -2.9 | -2.5 | 10.3 | -0.3 | 1.2 | .
COC/C=C/C1=CC2=CC(=O)C(C)(OC(=O)c3cnc4ccccc4n3)C(=O)C2=CN1CCc1c[nH]c2ccccc12 (centres undefined) | -2.3 | 0.3 | 7.6 | 45.4* | -3.4 | 0.1 | 5.7
Cc1cc([N+](=O)[O-])cc2c1NC(=O)C2(O)N1CCOCC1 (centres undefined) | 2.8 | 7.0 | 4.4 | 38.0* | -1.0 | -5.1 | 14.9
COc1cc(S(=O)(=O)N(Cc2cccnc2)Cc2ccco2)ccc1-n1cnnn1 | 0.5 | 1.3 | 4.2 | 39.6* | 1.6 | -3.0 | 3.9
SMILES | LYPLA2 counter | PME-1 inh | Fam108B counter | GSTO1 inh | LYPLA1 counter | PAD4 inh | GSTO1 inh conf
CCOC(=O)N1CCN(C(=O)CCl)CC1 | 0.8 | -2.0 | -1.2 | 77.2* | 2.4 | 2.7 | 91.9*
COc1ccc(NS(=O)(=O)c2ccc3c(c2)oc(=O)n3C)cc1Cl | -1.6 | 1.1 | -3.9 | 51.3* | -1.4 | 0.2 | 57.4*
O=C(N=Nc1c(O)[nH]c2ccc([N+](=O)[O-])cc12)c1ccccc1[N+](=O)[O-] | 6.3 | 1.4 | 6.7 | 42.9* | 0.7 | -16.7 | 45.5*
CCn1c(C2CCN(Cc3ccccc3)CC2)n[nH]c1=S | 5.4 | -0.9 | -0.9 | 4.0 | 1.8 | -1.0 | .
CC(Oc1ccc(Cl)cc1Cl)C(=O)NC1=NN(c2ccccc2)C(=O)C1 (centres undefined) | -1.5 | 7.3 | 3.2 | 39.1* | -4.0 | 8.9 | -2.0
Cc1cccc(C)c1NC(=S)N1CCC(c2ccccc2)C1 (centres undefined) | 1.6 | -5.6 | 3.6 | 1.4 | 1.2 | -5.3 | .
COc1ccc(CCNC(=O)c2ccc3nc(-c4ccco4)c(-c4ccco4)nc3c2)cc1OC | 6.3 | 16.0 | 8.7 | 38.9* | -9.3 | -13.2 | 14.2
CCc1c(C)sc(NC(=O)CN2CCN(C(=O)c3ccco3)CC2)c1C(=O)OC | 5.7 | 6.0 | -1.8 | 18.1 | -0.1 | -6.7 | .
CCN(CC(=O)NCc1ccc(Cl)cc1)C(=O)c1cc(S(=O)(=O)N2CCOCC2)ccc1C | . | . | . | . | . | 0.7 | .
CCN(CC)S(=O)(=O)c1ccc(N2CCN(CCOc3ccc(OC)cc3)CC2)nc1 | 5.7 | -4.0 | 0.6 | 0.7 | -1.7 | -1.0 | .
O=C(O)/C=C\C(=O)Nc1ccc(N2CCN(c3cccc(Cl)c3)CC2)cc1 | 5.7 | 7.1 | 0.3 | 44.9* | 1.9 | 3.0 | 7.3
CC(=O)Nc1ccc(NC(=O)C(C)Oc2ccc(Cl)cc2Cl)cc1 (centres undefined) | 1.2 | 8.4 | 0.7 | 2.5 | 1.0 | -4.2 | .
CCOc1cccc(CNc2ccc(O)cc2)c1OCc1ccc(Cl)cc1 | 5.3 | 22.2 | 16.7 | 75.5* | -1.2 | -11.3 | 4.3
COc1ccc(N(C)C(=O)c2sc(Cl)nc2C)cc1 | 1.5 | -1.2 | 2.8 | 6.5 | -2.6 | -3.0 | .
C=C(C)C(=O)NC1=NN(c2ccccc2)C(=O)C1 | -4.2 | -5.5 | 0.9 | 8.4 | -5.1 | 4.9 | .
CN(C)c1ccc(N=Cc2ccco2)cc1 | 1.8 | 6.1 | 0.8 | 73.4* | -3.0 | 20.5* | 5.0
